Measurements taken from article PMC5540273 (PLoS ONE, 2017).
Like-named read-outs stand apart in the source and are kept apart here.

Experiments:
NIM1 = system: T1, NIM1; conditions: concentration: 1 μM, replicates: in singlicate; n = 1
T1 construct: gene MGC42105

NLK = conditions: concentration: 1 μM, replicates: in singlicate; n = 1
OSR1 = system: T2, OSR1; conditions: concentration: 1 μM, replicates: in singlicate; n = 1
T2 construct: gene OXSR1

PAK1 = conditions: concentration: 1 μM, replicates: in singlicate; n = 1
PAK2 = conditions: concentration: 1 μM, replicates: in singlicate; n = 1
PAK3 = conditions: concentration: 1 μM, replicates: in singlicate; n = 1
PAK4 = conditions: n = 1
PAK6 = conditions: concentration: 1 μM, replicates: in singlicate; n = 1
PAK7 = conditions: concentration: 1 μM, replicates: in singlicate; n = 1
PCTK1 = system: T3, PCTK1; conditions: concentration: 1 μM, replicates: in singlicate; n = 1
T3 construct: gene CDK16

[1] = concentration: 1 μM, replicates: in singlicate
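Also: KINOMEscan kinase panel screen.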

| SMILES | %Inh (NIM1) [%] | %Inh (NLK) [%] | %Inh (OSR1) [%] | %Inh (PAK1) [%] | %Inh (PAK2) [%] | %Inh (PAK3) [%] | %Inh (PAK4; [1]) [%] | %Inh (PAK6) [%] | %Inh (PAK7) [%] | %Inh (PCTK1) [%] | %Inh (PAK4; 1 µM) [%] |
| --- | --- | --- | --- | --- | --- | --- | --- | --- | --- | --- | --- |
| N#CC1(c2cccc(C(=O)Nc3cccc(Oc4ccc5nc(NC(=O)C6CC6)sc5n4)c3)c2)CC1 | 0 | 0 | 0 | 3 | 27 | 0 | 0 | 15 | 0 | 0 | – |
| O=C(O)C(F)(F)F.O=c1[nH]ccc2nc(N[C@@H]3CCNC3)nc(Nc3cc(Cl)cc(Cl)c3)c12 [GSK2188764] | 67 | 19 | 54 | 92.2 | 78 | 96.9 | 96.4 | 96 | 99.9 | 7 | – |
| COC(=O)Nc1nc2ccc(Oc3ccc(CC(=O)Nc4cc(C(F)(F)F)ccc4F)cc3)cc2[nH]1 [GW680903] | 26 | 22 | 3 | 19 | 22 | 15 | 0 | 0 | 97.7 | 0 | – |
| COc1cccc(-c2nc(-c3ccccc3)[nH]c2-c2ccncc2)c1 [SB-610250] | 40 | 89 | 0 | 23 | 32 | 16 | 0 | 0 | 0 | 5 | – |
| COc1cc(Nc2ccnc3cc(-c4ccncc4)ccc23)cc(OC)c1OC.Cl [GW494610] | 23 | 92.8 | 100 | 0 | 0 | 0 | 0 | 0 | 0 | 0 | – |
| Cc1cc(-c2ccnc(Nc3cccc(C#N)c3)n2)cc(C)c1O [GSK1440913] | 12 | 16 | 13 | 34 | 28 | 0 | 0 | 0 | 0 | 16 | – |
| O=C1NC(=O)C(c2ccccc2Cl)=C1Nc1cccc(Cl)c1 [SB-342409] | 4 | 22 | 2 | 24 | 17 | 0 | 0 | 7 | 0 | 34 | – |
| Cc1nn2c(=O)cc(N3CCO[C@H](C)C3)nc2n1Cc1cccc(Cl)c1Cl [GSK2373693] | 11 | 78 | 83 | 2 | 10 | 36 | 0 | 52 | 0 | 7 | – |
| O=C(Nc1n[nH]c2nc(-c3cccc(O)c3)ccc12)C1CC1 [SB-711805] | 0 | 96.7 | 0 | 0 | 18 | 0 | 0 | 100 | 4 | 52 | – |
| CCOc1nccc(-c2c(-c3ccc(F)cc3)ncn2C2CCNCC2)n1 [SB-249175] | 44 | 45 | 47 | 6 | 29 | 0 | 32 | 3 | 6 | 26 | – |
| O=C(O)C(F)(F)F.O=c1[nH]ccc2nc(N[C@@H]3CCNC3)nc(Nc3ccc4c(c3)S(=O)(=O)CC4)c12 [GSK2181306] | 67 | 28 | 76 | 97.2 | 95.2 | 99.9 | 99.5 | 94.6 | 99.9 | 85 | – |
| COc1cccc2c(-c3ccncc3)c(-c3ccc(F)cc3)nn12 [GW468513] | 14 | 86 | 7 | 0 | 10 | 61 | 0 | 0 | 0 | 0 | – |
| c1ccc(Oc2ccc(Nc3ccnc4cc(-c5ccc(CN6CCCCC6)o5)ccc34)cc2)nc1 [GW567143] | 69 | 13 | 4 | 16 | 16 | 33 | 0 | 0 | 8 | 0 | – |
| CSc1ccc(NC2=C(c3ccc(Cl)cc3)C(=O)NC2=O)cc1 [SB-317658] | 0 | 0 | 6 | 2 | 28 | 36 | 2 | 29 | 0 | 0 | – |
| CCn1cnc2c(NCc3ccccc3)ncnc21 [SKF-96418] | 17 | 0 | 0 | 11 | 42 | 0 | 0 | 0 | 0 | 0 | – |
| Cc1ccc(O)cc1Nc1ccnc2ccc(C(C)(C)C)cc12 [GW856805] | 52 | 1 | 30 | 23 | 50 | 0 | 17 | 34 | 2 | 12 | – |
| CS(=O)(=O)c1cccc(CNc2nc(Nc3ccc4c(c3)CCC(=O)N4)ncc2C(F)(F)F)c1 | 5 | 0 | 0 | 0 | 0 | 0 | 0 | 0 | 0 | 0 | – |

| SMILES | %Inh (NIM1) [%] | %Inh (NLK) [%] | %Inh (OSR1) [%] | %Inh (PAK1) [%] | %Inh (PAK2) [%] | %Inh (PAK3) [%] | %Inh (PAK4; [1]) [%] | %Inh (PAK6) [%] | %Inh (PAK7) [%] | %Inh (PCTK1) [%] | %Inh (PAK4; 1 µM) [%] |
| --- | --- | --- | --- | --- | --- | --- | --- | --- | --- | --- | --- |
| O=C(Nc1c(F)cccc1F)c1cc(C(=O)c2ccccc2F)c[nH]1 [GSK1326180] | 0 | 0 | 34 | 0 | 0 | 0 | 0 | 0 | 0 | 0 | – |
| Nc1ncc(-c2ccc3nccc(-c4ccncc4)c3c2)cc1S(=O)(=O)N1CCCCC1 [GSK1693850] | 0 | 13 | 5 | 18 | 8 | 14 | 0 | 0 | 18 | 0 | – |
| CC(C)c1nc(-c2cccc(NS(=O)(=O)c3c(F)cccc3F)c2)c(-c2ccnc(Nc3ccc(N4CCOCC4)nc3)n2)s1.Cl [GSK1723980] | 0 | 97 | 4 | 19 | 16 | 73 | 0 | 0 | 0 | 99.9 | – |
| Cc1ccc(C)c(NC(=O)Nc2ccc(C)c(-c3ccc(C(=O)Nc4ccncc4)cc3)c2)c1 [GSK1398473] | 1 | 50 | 2 | 21 | 15 | 15 | 0 | 0 | 0 | 13 | – |
| Cl.Cl.NCC(NC(=O)c1cc(-c2cccnc2)c(-c2ccnc3[nH]ccc23)s1)c1ccccc1 (stereo not drawn) [GSK1323434] | 36 | 19 | 17 | 4 | 6 | 39 | 0 | 28 | 65 | 0 | – |
| Cc1cc(-c2c(-c3ccc(F)cc3)ncn2CCCN2CCOCC2)nc(N)n1 [SB-222517] | 0 | 17 | 0 | 0 | 66 | 0 | 1 | 1 | 0 | 0 | – |
| CN1CCN(Cc2ccc(NC(=O)Nc3ccc(N(C)c4ccnc(Nc5ccc(CS(C)(=O)=O)cc5)n4)cc3)cc2)CC1.Cl [GW827654] | 42 | 0 | 0 | 24 | 65 | 62 | 98.4 | 34 | 51 | 22 | – |
| Cc1cccc(Nc2nc(N[C@H]3CCCC[C@H]3N)ncc2C(N)=O)c1.Cl [GSK986310] | 18 | 27 | 33 | 40 | 70 | 55 | – | 89 | 99.5 | 10 | 95.4 |
| Cc1ccc(O)cc1Nc1ccnc2cc(-c3ccc(CN4CCCCC4)o3)ccc12 [GW557777] | 0 | 19 | 0 | 24 | 23 | 0 | 13 | 21 | 7 | 0 | – |
| CCn1c(-c2nonc2N)nc2c(-c3ccccc3)ncc(OCCCN)c21.O=C(O)C(F)(F)F.O=C(O)C(F)(F)F [GSK260205] | 39 | 94.5 | 3 | 2 | 31 | 49 | 0 | 0 | 0 | 0 | – |
| Cn1cc(-c2ccc3c(c2)CCN3C(=O)Cc2cc(F)cc(C(F)(F)F)c2)c2c(N)ncnc21 [GSK2635225] | 20 | 14 | 0 | 13 | 0 | 16 | 2 | 4 | 16 | 7 | – |
| Cc1ccccc1CC(=O)N1CCc2cc(-c3cn(C)c4ncnc(N)c34)ccc21 [GSK2603346] | 3 | 0 | 12 | 0 | 0 | 48 | 0 | 0 | 0 | 0 | – |
| Nc1ncnc2scc(-c3ccc(NC(=O)Cc4cc(F)ccc4F)cc3)c12.O=C(O)C(F)(F)F [SB-731254-M] | 0 | 4 | 11 | 7 | 32 | 46 | 0 | 0 | 1 | 2 | – |
| Cc1cccc(Nc2nc(NCCN)ncc2C(N)=O)c1 [GSK1292139] | 29 | 0 | 15 | 16 | 48 | 16 | 93 | 76 | 98.6 | 3 | – |
| Cc1ccc(NC(=O)c2ccc(Cl)c(Cl)c2)cc1-c1ccc(C(=O)Nc2ccncc2)cc1 [GSK1398460] | 0 | 43 | 6 | 19 | 19 | 20 | 0 | 0 | 1 | 0 | – |
| Nc1ncc(-c2cn[nH]c2)c2scc(-c3ccc4c(c3)CCN4C(=O)Cc3ccccc3)c12 [GSK2593067] | 17 | 0 | 13 | 0 | 0 | 51 | 0 | 0 | 0 | 3 | – |
